PubChem BioAssay
Records with an inconclusive call do not appear. Calls of active or inactive are those of the source.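 Rule for the calls, unless noted: active = RAM network inhibition above 8.4% in each of two replicates, 3 SD over the compound average; inconclusive = above 8.4% inhibition in only one replicate; inactive = 8.4% inhibition or less in each replicate.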

Assays:
[1] = HUVEC growth inhibition – cell-based, human, primary screen (AID 575;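 active = viability at or below 30% in both replicate assays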;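 note: 100% = median of untreated cell wells with 0.1% DMSO on each plate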); conditions: HUVEC proliferation, CellTiter-Glo luminescence, 72 h; at 10 µM; stronger effect = lower value
[2] = H69AR cell proliferation blockers – human, duplicate replicates, primary screen (AID 580;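 active = viability at or under a set limit in both replicates, limit being median viability minus 3 SD, cut at about 48% in these data, passing the limit was not always enough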;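 note: 100% = mean luminescence of untreated wells and 0% = no signal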); conditions: H69AR lung tumor cells viability, ATP luminescence, 72 h; at 10 µM; stronger effect = lower value
[3] = MRP1 drug-resistance reversers in H69AR cells – cell-based, doxorubicin co-treatment, pilot screen (AID 601;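 active = viability loss from added drug above about 55%, and viability with drug at most 40%, in both replicates, limit read from the data, passing the limit was not always enough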); conditions: CellTiter-Glo, 72 h, at 10 µM; for differential viability (reversal): stronger effect = higher value
[4] = yeast transport mutant growth inhibition pilot in 384-well plates, post-Golgi transport modulator project (AID 636; in the data active = inhibition above about 31%); conditions: absorbance 615 nm, about 18 h, stronger effect = higher value
[5] = growth suppression of yeast trafficking mutant, preliminary HTS, modulators of trafficking downstream of Golgi apparatus project, 1536-format plate, OD 615 nm (AID 637; in the data active = inhibition above about 30%); conditions: yeast transport mutant growth, absorbance 615 nm, 18 h; stronger effect = higher value
[6] = S. cerevisiae growth inhibition in permissive medium (OD615), pilot counter-assay for S. cerevisiae lifespan shortening project, permissive growth control (AID 705;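 active = growth inhibition above 25% in both replicates, a cutoff set 3 SD above the mean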); conditions: OD615, 24 h, at 10 µM, stronger effect = higher value
[7] = S. cerevisiae growth inhibition in restrictive medium, OD615, pilot screen, restrictive growth control, yeast lifespan reduction project (AID 706;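 active = growth inhibition above a set limit, 3 SD over mean compound inhibition, in both replicates, cut at about 43% in these data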;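 note: modified DeaD lifespan yeast strain shifted to restrictive glucose medium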); conditions: OD615, 48 h, at 10 µM, stronger effect = higher value
[8] = doxorubicin toxicity protection in MRP-1 cells – H69AR cells, CellTiter-Glo, duplicate, MRP-1 activator project, pilot screen (AID 807;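 active = viability increase at or above a cutoff of the median across tested compounds plus 3 SD, cut at about 8.5% in these data, passing the limit was not always enough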;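 note: compound pretreatment 18-22 h then 72 h combined with doxorubicin; 0% = doxorubicin alone and 100% = vehicle without doxorubicin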); conditions: H69AR viability with doxorubicin, CellTiter-Glo luminescence; at 10 µM; stronger effect = higher value
[9] = viability of HCT116 without oncogenic beta-catenin – human colon tumor cells, pilot screen (AID 823;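 active = cell viability at or below a set limit in both duplicate runs, the limit being the all-compound median minus 4 SD, cut at about 23% in these data, passing the limit was not always enough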;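 note: 0% = wells killed by 20 µM Hyamine and 100% = untreated DMSO cell wells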); conditions: HCT116 beta-catenin knockout viability, CellTiter-Glo, 60 h; at 10 µM; stronger effect = lower value
[10] = viability of PTEN-null HCT116 cells – cell-based, HCT116 clonal line, CellTiter-Glo, pilot screen (AID 824;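 active = viability at or below 27.92% in each of two runs, the all-compound median minus 4 SD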;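 note: 0% = 20 µM Hyamine control and 100% = vehicle cell control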); conditions: HCT116 PTEN-deleted viability, 60 h, at 10 µM, stronger effect = lower value
[11] = RAM pathway blockade in budding yeast – dse1pr::URA3 reporter, 5-FOA selection, pilot screen (AID 869;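 active = inhibition over a set limit, the all-compound mean plus 3 SD, in both replicate runs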;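 note: 0% = DMSO wells with no growth and 100% = 10 µM 1-NA-PP1 with full growth; RAM network block rescues cells from 5-FOA so hits raise OD615 growth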); conditions: S. cerevisiae dse1pr::URA3 5-FOA growth, OD615, 2 d; at 10 µM; stronger effect = higher value; strain carries analog-sensitive mutant Cbk1 kinase
[12] = RAM signaling pathway blockade in yeast – S. cerevisiae, Pdr1DBD-CYC8 efflux-inhibited sensitized strain, primary screen (AID 1298);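 note: 0% = DMSO untreated cells without growth and 100% = 10 µM 1-NA-PP1 full growth; higher means more yeast growth rescued from 5-FOA killing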; conditions: S. cerevisiae cbk1-as DSE1-URA3 strain, 5-FOA growth OD615, 2 d; at 50 µM; stronger effect = higher value
[13] = H69AR cells + 2 uM doxorubicin, measured here: viability with 2 uM doxorubicin, stronger effect = lower value
[14] = H69AR cells, compound alone cytotoxicity

O=C(CCCCCn1c(=O)[nH]c2ccsc2c1=O)N1CCCCC1
89.2%: viability [3, 13]
inactive: viability [1] 102% | viability [2] 95% | differential viability (reversal) ([3]; H69AR cells + 2 uM doxorubicin) 5.84% | inhibition [4] -2.5% | inhibition [5] 7.62% | growth inhibition [6] 1.02% | growth inhibition [7] -1.91% | viability increase [8] -1.28% | viability [9] 96.9% | viability [10] 99% | inhibition [11] 0.36% | RAM network inhibition [12] -0.43%
95%: viability [3, 14]

O=C(NCc1cccs1)C(Cc1ccccc1)NS(=O)(=O)c1cccs1 (centres undefined)
91.7%: viability [3, 14]
87.2%: viability [3, 13]
inactive: viability [1] 95.7% | viability [2] 91.7% | differential viability (reversal) ([3]; H69AR cells + 2 uM doxorubicin) 4.5% | inhibition [4] -3.16% | inhibition [5] 5.08% | growth inhibition [6] -17.7% | growth inhibition [7] -8.73% | viability increase [8] -1.46% | viability [9] 94.3% | inhibition [11] 1.43% | RAM network inhibition [12] 4.56%

c1ccc2c(c1)ccc1nnc(-c3ccc4c(c3)OCO4)n12
inactive: viability [1] 98.7% | viability [2] 96% | differential viability (reversal) ([3]; H69AR cells + 2 uM doxorubicin) 4.88% | inhibition [4] -1.82% | inhibition [5] 3.33% | growth inhibition [6] -7.74% | growth inhibition [7] 2.03% | viability increase [8] -5.23% | viability [9] 93.7% | viability [10] 90.9% | inhibition [11] 1.31% | RAM network inhibition [12] 1.81%
96%: viability [3, 14]
91.1%: viability [3, 13]

COC(=O)C1CCN(C(=O)CSc2nnc(-c3ccncc3)o2)CC1
89%: viability [3, 13]
81.8%: viability [3, 14]
inactive: viability [1] 101% | viability [2] 81.8% | differential viability (reversal) ([3]; H69AR cells + 2 uM doxorubicin) -7.18% | inhibition [4] 1.43% | inhibition [5] 19.1% | growth inhibition [6] -0.605% | growth inhibition [7] -6.21% | viability increase [8] 1.44% | viability [9] 102% | viability [10] 102% | inhibition [11] 1.91% | RAM network inhibition [12] -1.1%

O=c1cc(-c2ccco2)oc2ccc(Cl)cc12
85.9%: viability [3, 13]
inactive: viability [1] 111% | viability [2] 98.4% | differential viability (reversal) ([3]; H69AR cells + 2 uM doxorubicin) 12.5% | inhibition [4] -2.6% | inhibition [5] 4.76% | growth inhibition [6] -19.4% | growth inhibition [7] -2.54% | viability increase [8] -2.08% | viability [9] 96.9% | viability [10] 98.2% | inhibition [11] 0.61% | RAM network inhibition [12] 6.02%
98.4%: viability [3, 14]

COc1cccc(N2CCN(c3c4c(nc5ncnn35)CCC4)CC2)c1
76.5%: viability [3, 13]
86.9%: viability [3, 14]
inactive: viability [1] 68.7% | viability [2] 86.9% | differential viability (reversal) ([3]; H69AR cells + 2 uM doxorubicin) 10.4% | inhibition [4] -4.55% | inhibition [5] 8.73% | growth inhibition [6] -0.38% | growth inhibition [7] 16.8% | viability increase [8] -1.17% | viability [9] 77.5% | viability [10] 92.9% | inhibition [11] 0.465% | RAM network inhibition [12] 4.78%

COc1ccc(C)cc1NC(=O)CNC(=O)Cn1ccc2ccccc2c1=O
85.9%: viability [3, 13]
inactive: viability [1] 112% | viability [2] 92.8% | differential viability (reversal) ([3]; H69AR cells + 2 uM doxorubicin) 6.84% | inhibition [4] -1.18% | inhibition [5] 1.59% | growth inhibition [6] -17.2% | growth inhibition [7] -3.23% | viability increase [8] -2.41% | viability [9] 89% | viability [10] 90.3% | inhibition [11] 1.96% | RAM network inhibition [12] 5.68%
92.8%: viability [3, 14]

COC(=O)c1nc2n(n1)C(c1ccc(OC)c(OC)c1)C(C(=O)OC1CCCCC1)=C(C)N2 (centres undefined)
inactive: viability [1] 88.9% | viability [2] 83.3% | differential viability (reversal) ([3]; H69AR cells + 2 uM doxorubicin) -14.8% | inhibition [4] -6.49% | inhibition [5] -4% | growth inhibition [6] -0.32% | growth inhibition [7] -3.14% | viability increase [8] -5.23% | viability [9] 97.5% | inhibition [11] 2.87% | RAM network inhibition [12] 6.75%
98%: viability [3, 13]
83.3%: viability [3, 14]

O=C(NCCc1cccc(Cl)c1)c1cccnc1
103%: viability [3, 14]
inactive: viability [1] 87.9% | viability [2] 103% | differential viability (reversal) ([3]; H69AR cells + 2 uM doxorubicin) 26.5% | inhibition [4] -2.21% | inhibition [5] 5.4% | growth inhibition [6] -1.24% | growth inhibition [7] 10.7% | viability increase [8] -0.51% | viability [9] 98.9% | viability [10] 98.3% | inhibition [11] 0.32% | RAM network inhibition [12] 1.21%
76.8%: viability [3, 13]

CCN(CC)CCn1c(=S)[nH]c2ccccc2c1=O
inactive: growth inhibition [6] -8.59% | growth inhibition [7] 6.18% | viability increase [8] -1.56% | viability [9] 103% | viability [10] 98.1% | RAM network inhibition [12] 6.58%

Cc1ccc(-c2cc(C(F)F)nc(NCc3cccnc3)n2)cc1
82.8%: viability [3, 13]
inactive: viability [1] 63.9% | viability [2] 80.3% | differential viability (reversal) ([3]; H69AR cells + 2 uM doxorubicin) -2.5% | inhibition [4] -2.63% | inhibition [5] 0.48% | growth inhibition [6] 4.57% | growth inhibition [7] -8.25% | viability [9] 51% | viability [10] 64.2% | inhibition [11] 1.65% | RAM network inhibition [12] 0.76%
80.3%: viability [3, 14]

CCn1cc(C(=O)NC2CCCCC2)c(=O)c2cc(S(=O)(=O)N(C)C)ccc21
inactive: growth inhibition [6] -0.125% | growth inhibition [7] 2.4% | viability increase [8] -1.45% | viability [9] 102% | viability [10] 94.7% | RAM network inhibition [12] -1.57%
